Screening results (PubChem)
In the library only some 14% were active in any assay of this set; here they are far more common.
FBPA Giardia inh = Giardia lamblia aldolase inhibition. purified Giardia FBPA. AID 2451. Potency, µM (doses to about 59.6 µM), hits mostly inhibitors. 290,000 tested, 0.71% active; note: nearly all actives have a fitted effect of over 55% in size
Target sequence (A8B2U2 whole entry, looked up): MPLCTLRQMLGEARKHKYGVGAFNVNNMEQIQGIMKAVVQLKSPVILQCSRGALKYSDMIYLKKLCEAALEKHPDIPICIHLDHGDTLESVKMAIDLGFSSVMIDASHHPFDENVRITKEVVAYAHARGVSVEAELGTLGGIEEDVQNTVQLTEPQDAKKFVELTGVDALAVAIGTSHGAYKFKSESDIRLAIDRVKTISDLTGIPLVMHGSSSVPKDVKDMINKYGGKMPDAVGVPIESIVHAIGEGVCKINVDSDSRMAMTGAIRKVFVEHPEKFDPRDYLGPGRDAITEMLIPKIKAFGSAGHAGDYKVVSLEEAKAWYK
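40 nM FBPA preincubated 10 min at RT with compound (up to 57.5 uM final), then substrate plus GAPDH/TPI/NAD/arsenate coupling and diaphorase/resazurin added. Fluorescence read after 20 min at RT, 525/598 nm.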
Sm TGR inh = S. mansoni TGR enzyme inhibition; Q962Y6; purified TGR, DTNB reduction, TNB absorbance 405 nm; Potency, µM (titrated, usually from 114 µM), usual class: inhibitors; 360,000 tested, 3% active; note: nearly all actives have a fitted effect of over 60% in size
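First, TGR (20 nM dispensed) and NADPH were mixed with compound. Second, a 15 min room-temperature incubation followed. Third, further NADPH and then DTNB were added to start the reaction. Finally, TNB absorbance was monitored kinetically.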
Pf growth 48h = P. falciparum growth inhibition at 48 hours (one generation); P. falciparum luciferase growth in erythrocytes, 48 h; Potency, µM (top dose mostly 28.7 µM), usual class: inhibitors; 310,000 tested, 5.9% active
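Luminescence readout; reporter = integrated firefly luciferase in P. falciparum. RBC culture at 2% hematocrit, 0.1% parasitemia final, 37 C/5% CO2; decreased signal taken as growth inhibition.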
Pf growth 96h = P. falciparum growth inhibition at 96 hours | P. falciparum luciferase reporter growth, 96 h | Potency, µM (top dose mostly 28.7 µM), usual class: inhibitors | 320,000 tested, 6.9% active | AID 504834
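Delayed-death screen, second-generation endpoint: infected erythrocytes, 2% hematocrit, 0.05% parasitemia final; 96 hours at 37 C, 5% CO2; luciferase detection reagent; luminescence decrease equals reduced growth.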
HCMV antiviral = human cytomegalovirus inhibition. activity change, negative = inhibition, % at 57.5 µM. HFF cells, HCMV-luciferase reporter, 72 h; active compounds read low. 410,000 tested, 4.5% active. AID 1259415; in the data active = activity change below about -60%; inconclusive = no clear call, values can overlap the other calls; inactive = above about -39%
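Two-dose cell screen: HFF monolayers treated with compounds and infected with luciferase-expressing HCMV at 1 PFU/cell, 72 h at 37C, then lysed for luciferase measurement.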
Each line names hits and unclear results; the compound was inactive in the other large screens. Unless noted, calls come from the whole dose curve; as a rule, active = well fitted curve in the direction sought with a large enough effect; inconclusive = small, poorly fitted or top-dose-only effect, or another doubt; inactive = no such curve, though single readings can be large; an effect the other way counts as inactive or inconclusive.

Cc1ccc(C)c(Cn2c3ccccc3c3cnn(CC(=O)NC(C)CCc4ccccc4)c(=O)c32)c1 (stereo not given)	none (no result: FBPA Giardia inh, Pf growth 48h, Pf growth 96h)
Cc1ccc(C(=O)N/N=C\C=C\c2ccc(Br)cc2)cn1	Pf growth 96h inconclusive
O=S1(=O)N[C@@H](Cc2ccccc2)COc2cccc(N3CCSCC3)c21	none (no result: FBPA Giardia inh, Sm TGR inh, Pf growth 48h, Pf growth 96h)
Cn1c(=O)oc2cc(S(=O)(=O)Nc3cccc([N+](=O)[O-])c3)ccc21	none
CCN1C(=O)[C@H]2[C@@H](c3ccc(C)cc3)N3C(=O)N(c4ccccc4)C(=O)[C@@]3(C)[C@H]2C1=O	none
Cc1ccc(C(C(=O)Nc2ccc3c(c2)OCO3)N(C)C(=O)/C=C\c2ccc3c(c2)OCO3)cc1 (stereo not given)	Pf growth 48h 13µM
CN1CCN(C(=S)NC(=O)c2ccccc2Cl)CC1	none (no result: FBPA Giardia inh)
O=C(N/N=C/c1ccc(O)cc1)/C(=C/c1ccccc1)CCO	Pf growth 48h 13µM, Pf growth 96h inconclusive
CC(=O)N1CC(C)Oc2ccc(S(=O)(=O)NC(CC(=O)O)c3ccccc3C)cc21 (stereo not given)	none
CCCNC(=O)C1(C)CCN(C(=O)Cc2ccc(OC)c(OC)c2)C1 (stereo not given)	none (no result: FBPA Giardia inh, Sm TGR inh, Pf growth 48h, Pf growth 96h)
CCSc1ncc(Cl)c(C(=O)Nc2nc3ccc(S(C)(=O)=O)cc3s2)n1	none (no result: FBPA Giardia inh, Pf growth 48h, Pf growth 96h)
CCCS(=O)(=O)N1CCC(C(=O)NCCN(CC)c2ccccc2)CC1	none
CC(C)(C)/C(O)=C/c1nc2cc(Cl)ccc2oc1=O	FBPA Giardia inh inconclusive, Sm TGR inh inconclusive, Pf growth 48h 9.3µM, Pf growth 96h 5.9µM
COc1ccc(C2=NOC(Cn3nc(-c4ccccc4)cc3C(=O)NCc3ccccc3OC)C2)cc1 (stereo not given)	none (no result: FBPA Giardia inh, Sm TGR inh, Pf growth 48h, Pf growth 96h)
O=C(NC1CCCCC1)c1cc(-c2ccco2)on1	Pf growth 96h 11.7µM
COc1ccc(OC)c(N2C(=O)NC(=O)/C(=C/c3ccc([N+](=O)[O-])s3)C2=O)c1	FBPA Giardia inh 13µM, Sm TGR inh 4µM
COCCNC(=S)N/N=C/c1ccccc1C(=O)O	FBPA Giardia inh inconclusive (no result: Pf growth 48h)
Cc1c(C)c(C)c2[nH]c(-c3ccc4c(c3)OCO4)nc2c1C	Pf growth 48h 2.33µM, Pf growth 96h 2.08µM (no result: HCMV antiviral)
Cc1c(NC(=S)N/N=C/c2ccc(N(C)C)cc2)c(=O)n(-c2ccccc2)n1C	none
COc1ccc(-c2nc(CS(=O)CC(=O)NC3CCCCC3C)c(C)o2)cc1OC (stereo not given)	Sm TGR inh 28µM, Pf growth 96h inconclusive (no result: FBPA Giardia inh)
Cc1ccc(Oc2coc3cc(OCC(=O)NC4CCCCC4)ccc3c2=O)cc1	none (no result: FBPA Giardia inh, Pf growth 48h, Pf growth 96h)
Cc1ccc(NS(=O)(=O)c2ccc(C(=O)NC3CCN(Cc4ccccc4)CC3)cc2)cc1	HCMV antiviral -92 (no result: FBPA Giardia inh, Sm TGR inh, Pf growth 48h, Pf growth 96h)
COc1ccc(S(=O)(=O)N2CCC(O)(c3ccc(Cl)cc3)CC2)cc1	none
COc1ccc(C2CC(=O)C(c3ccccc3OC)=CN2Cc2ccccc2)cc1 (stereo not given)	none (no result: FBPA Giardia inh, Sm TGR inh, Pf growth 48h, Pf growth 96h)
CC(=O)OC1C(=O)[C@@]2(C)C(O)CC3OC[C@]3(OC(C)=O)C2C(OC(=O)c2ccccc2)[C@]2(O)CC(OC(=O)C(O)C(NC(=O)c3ccccc3)c3ccccc3)C(C)=C1C2(C)C (stereo not given in full)	none (no result: Sm TGR inh, Pf growth 48h, Pf growth 96h, HCMV antiviral)
COc1cc(C2c3cc4c(cc3CC3COC(=O)C32)OCO4)cc(OC)c1OC (stereo not given)	none (no result: FBPA Giardia inh, Sm TGR inh, Pf growth 48h, Pf growth 96h)
COC(=O)c1ccc(OC(=O)CCc2cc(OC)c(OC)c(OC)c2)cc1	none
Cc1ccc(C(=O)N/N=C/c2cc(Br)ccc2O)cn1	Pf growth 48h inconclusive, HCMV antiviral -102
Cc1ccc(NC(=O)C2C3CCC(O3)C2C(=O)O)cc1Cl (stereo not given)	Pf growth 96h 13µM
CSc1ccc(CN2CCC2(C)C(=O)Nc2ccc3c(c2)OCO3)cc1 (stereo not given)	none (no result: FBPA Giardia inh, Sm TGR inh, Pf growth 48h, Pf growth 96h)
O=c1[nH]c2ccccc2n1C1CCN(C(c2ccccc2OC(F)(F)F)c2nnnn2Cc2ccccc2)CC1 (stereo not given)	HCMV antiviral -69.4 (no result: FBPA Giardia inh, Sm TGR inh, Pf growth 48h, Pf growth 96h)
CCOC(=O)C1(C)CCCN1C(=O)c1sccc1C (stereo not given)	none (no result: FBPA Giardia inh, Sm TGR inh, Pf growth 48h, Pf growth 96h)
N#CC(c1cccc(C(F)(F)F)c1)(c1ncc(C(F)(F)F)cc1Cl)N1CCOCC1 (stereo not given)	Pf growth 48h inconclusive, Pf growth 96h inconclusive, HCMV antiviral -64
CCN(CC)CCOc1cc2c(nn1)Oc1ccccc1N2C	Pf growth 96h 3.29µM
O=C(NCCCCNC(=O)c1ccc(F)cc1)c1ccc(F)cc1	Pf growth 96h 2.62µM
COc1c(C)cc(Br)cc1C(=O)Nc1ccc(Cc2ccncc2)cc1	Pf growth 48h inconclusive, HCMV antiviral -72
O=C1/C(=C/c2ccc(Cl)cc2)SC(=S)N1CCC(=O)N1CCCCC1CCO (stereo not given)	Pf growth 96h 13.1µM, HCMV antiviral -86.0 (no result: FBPA Giardia inh)
CC(C)OCc1cc(CN2CCN(c3cccc(C(F)(F)F)c3)CC2)c(O)c2ncccc12	HCMV antiviral -98.4 (no result: FBPA Giardia inh, Pf growth 48h, Pf growth 96h)
O=c1[nH]c2ccccc2c(O)c1-[n+]1ccccc1	none
CSc1cccc(NC(=O)C2CCCN2S(=O)(=O)c2ccc(Br)s2)c1 (stereo not given)	Pf growth 96h 10.4µM (no result: Pf growth 48h)
O=C(c1cc(C2CC2)nn1-c1ccccc1)N1CCN(c2ccccn2)CC1	Pf growth 96h inconclusive (no result: FBPA Giardia inh)
CCOC(=O)c1cnc2c(F)ccc(F)c2c1Sc1ccccc1	Sm TGR inh 15.8µM, Pf growth 96h inconclusive
Cc1nn(C)cc1CN1CCCC(C(=O)c2ccc(-c3ccccc3)cc2)C1 (stereo not given)	HCMV antiviral -66.1
CCN(C(=O)COC(=O)c1ccccc1SCC(=O)NC1CCCCCCC1)C1CCS(=O)(=O)C1 (stereo not given)	none
CCOC(=O)c1cc2c(=O)n3ccccc3nc2n(Cc2ccco2)c1=NC(=O)c1cccc(Br)c1	Sm TGR inh 2.2µM (no result: FBPA Giardia inh, Pf growth 48h, Pf growth 96h)
Nc1nc(N)nc(-c2cc(O)ccc2O)n1	Pf growth 48h inconclusive, Pf growth 96h inconclusive, HCMV antiviral inconclusive (no result: FBPA Giardia inh)
COc1ccc(O)c(/C=N/NC(=S)NCCc2ccccc2)c1	Pf growth 48h 2.6µM, Pf growth 96h inconclusive
CCN1CCN(S(=O)(=O)c2ccc(Cl)c(C(=O)N(C)CCOc3ccc(Cl)cc3)c2)CC1	Pf growth 48h inconclusive, Pf growth 96h inconclusive, HCMV antiviral inconclusive (no result: FBPA Giardia inh)
CCOC(=O)c1cc2c(=O)n3ccccc3nc2n(Cc2ccco2)c1=NC(=O)c1c(F)cccc1Cl	Sm TGR inh 4µM (no result: FBPA Giardia inh, Pf growth 48h, Pf growth 96h)
CCC(CC)NCC(O)COc1ccc(Br)cc1 (stereo not given)	FBPA Giardia inh inconclusive, Pf growth 48h 3.7µM, Pf growth 96h 7.38µM
CCNC(=O)NC(=O)C(C)OC(=O)c1c(C)nn(Cc2ccccc2Cl)c1Cl (stereo not given)	Pf growth 48h inconclusive, Pf growth 96h 12µM, HCMV antiviral inconclusive
CSCCC(NS(=O)(=O)c1cccc(C(F)(F)F)c1)C(=O)Nc1ccccc1N1CCCC1 (stereo not given)	Pf growth 48h inconclusive, Pf growth 96h 15µM (no result: FBPA Giardia inh)
CCc1ccc(NC(=O)C2CCCN(S(=O)(=O)c3cccc4cccnc34)C2)cc1 (stereo not given)	none (no result: FBPA Giardia inh, Pf growth 48h, Pf growth 96h)
CN1OC[C@@H]2CN(C(=S)Nc3cc(C(F)(F)F)cc(C(F)(F)F)c3)[C@H](c3ccccc3Br)C[C@@H]21	none (no result: FBPA Giardia inh, Sm TGR inh, Pf growth 48h, Pf growth 96h)
Cc1ccc(-c2nc(CS(=O)CC(=O)NCc3ccco3)c(C)o2)cc1 (stereo not given)	Sm TGR inh 50µM
CS(=O)(=O)N(CC(=O)N1CCCCCC1)c1cccc(Br)c1	Pf growth 96h 12µM
